Experimental data taken from PubChem BioAssay AID1159580 (chemical genetic matrix, 2015).
In all, about 5,500 compounds went through this assay and about 2,000 (36%) were called active. About 18% were inconclusive and are not listed. Rule as the data show it: active = normalized growth mostly below about 0.91 (no sharp cut-off); inconclusive = no clear call, values can overlap the other calls; inactive = mostly above about 0.92. This is one part of the list.

Test: chemical genetic growth profiling, strain panel (AID 1159580);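 also: tested at 20 µM; growth read once vehicle control cultures reached saturation at 30 °C; 1 = growth at the plate median or of vehicle wells; lower values mean less growth of the strain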
Conditions: S. cerevisiae deletion strains, growth OD

Measured: normalized growth

CCCc1nc(C)c2c(=O)[nH]c(-c3cc(S(=O)(=O)N4CCN(CC)CC4)ccc3OCC)nn12
inactive: locus YAL021C, strain ccr4, active compounds read low 0.961 | locus YAL026C, strain drs2, active compounds read low 0.944 | locus YAL030W, strain snc1, active compounds read low 0.947 | locus YBL061C, strain skt5, active compounds read low 0.979 | locus YBR009C, strain hhf1, active compounds read low 0.975 | locus YBR023C, strain chs3, active compounds read low 0.974 | locus YBR171W, strain sec66, active compounds read low 0.967 | locus YBR231C, strain swc5, active compounds read low 0.97 | locus YBR279W, strain paf1, active compounds read low 0.981 | locus YCL011C, strain gbp2, active compounds read low 0.974 | locus YCL016C, strain dcc1, active compounds read low 0.974 | locus YCL061C, strain MRC1, active compounds read low 0.952 | locus YCL069W, strain vba3, active compounds read low 0.988 | locus YCR088W, strain abp1, active compounds read low 0.98 | locus YDL005C, strain med2, active compounds read low 0.98 | locus YDL040C, strain nat1, active compounds read low 0.985 | locus YDR001C, strain nth1, active compounds read low 0.964 | locus YDR069C, strain doa4, active compounds read low 0.951 | locus YDR137W, strain rgp1, active compounds read low 0.915 | locus YDR159W, strain sac3, active compounds read low 0.93 | locus YDR195W, strain ref2 0.938 | locus YDR297W, strain sur2, active compounds read low 0.984 | locus YDR334W, strain swr1, active compounds read low 0.913 | locus YDR335W, strain msn5, active compounds read low 0.97 | locus YDR392W, strain spt3, active compounds read low 0.964 | locus YEL003W, strain gim4, active compounds read low 0.969 | locus YEL037C, strain rad23, active compounds read low 0.985 | locus YEL061C, strain CIN8 (second series), active compounds read low 0.973 | locus YER015W, strain faa2, active compounds read low 0.983 | locus YER016W, strain bim1, active compounds read low 0.973 | locus YER111C, strain swi4, active compounds read low 0.972 | locus YER155C, strain BEM2 (second series), active compounds read low 0.945 | locus YFR010W, strain ubp6, active compounds read low 0.943 | locus YGL167C, strain pmr1, active compounds read low 0.957 | locus YGL173C, strain kem1, active compounds read low 0.949 | locus YGL227W, strain vid30, active compounds read low 0.965 | locus YGL240W, strain doc1, active compounds read low 0.921 | locus YGL253W, strain hxk2, active compounds read low 0.971 | locus YHR013C, strain ard1, active compounds read low 0.931 | locus YHR027C, strain rpn1, active compounds read low 0.942 | locus YHR030C, strain SLT2, active compounds read low 1.08 | locus YHR079C, strain IRE1, active compounds read low 1.07 | locus YHR142W, strain chs7, active compounds read low 0.971 | locus YJL092W, strain hpr5, active compounds read low 0.96 | locus YJL095W, strain BCK1 (second series), active compounds read low 0.974 | locus YJL095W, strain BCK1, active compounds read low 1.01 | locus YJL115W, strain asf1, active compounds read low 0.943 | locus YJL129C, strain trk1, active compounds read low 0.969 | locus YJL154C, strain vps35, active compounds read low 0.97 | locus YJL164C, strain tpk1, active compounds read low 0.948 | locus YJL166W, strain qcr8, active compounds read low 0.969 | locus YJL187C, strain SWE1, active compounds read low 0.972 | locus YJR066W, strain TOR1, active compounds read low 0.979 | locus YKL160W, strain elf1, active compounds read low 0.987 | locus YKR026C, strain gcn3, active compounds read low 0.973 | locus YKR091W, strain srl3, active compounds read low 0.977 | locus YLL001W, strain dnm1, active compounds read low 0.973 | locus YLL026W, active compounds read low 0.947 | locus YLL041C, strain sdh2, active compounds read low 0.96 | locus YLR027C, strain aat2, active compounds read low 0.953 | locus YLR113W, strain HOG1, active compounds read low 0.997 | locus YLR221C, strain rsa3, active compounds read low 0.978 | locus YLR258W, strain gsy2, active compounds read low 0.983 | locus YLR262C, strain YPT6 (second series), active compounds read low 0.979 | locus YLR320W, strain mms22, active compounds read low 0.964 | locus YLR342W, strain FKS1, active compounds read low 0.98 | locus YLR357W, strain rsc2, active compounds read low 0.937 | locus YLR370C, strain arc18, active compounds read low 0.966 | locus YLR384C, strain iki3, active compounds read low 0.95 | locus YML120C, strain ndi1, active compounds read low 0.981 | locus YMR058W, strain fet3, active compounds read low 0.954 | locus YMR125W, strain sto1, active compounds read low 0.969 | locus YMR129W, active compounds read low 0.981 | locus YMR205C, strain PFK2, active compounds read low 0.944 | locus YMR231W, strain pep5, active compounds read low 0.978 | locus YNL071W, strain lat1, active compounds read low 0.988 | locus YNL183C, strain NPR1, active compounds read low 0.967 | locus YNL209W, strain ssb2, active compounds read low 0.978 | locus YNL248C, strain rpa49, active compounds read low 0.966 | locus YNL322C, strain KRE1 (second series), active compounds read low 0.956 | locus YNR049C, strain mso1, active compounds read low 0.967 | locus YOR001W, strain rrp6, active compounds read low 0.956 | locus YOR070C, strain gyp1, active compounds read low 0.983 | locus YOR080W, strain dia2, active compounds read low 0.967 | locus YOR083W, strain WHI5, active compounds read low 0.946 | locus YOR106W, strain vam3, active compounds read low 0.955 | locus YOR231W, strain MKK1, active compounds read low 1.05 | locus YOR265W, strain rbl2, active compounds read low 0.98 | locus YOR270C, strain vph1, active compounds read low 0.992 | locus YOR290C, strain snf2, active compounds read low 0.938 | locus YPL051W, strain arl3, active compounds read low 0.975 | locus YPL078C, strain atp4, active compounds read low 0.97 | locus YPL106C, strain sse1, active compounds read low 0.868 | locus YPL240C, strain hsp82, active compounds read low 0.973 | locus YPL256C, strain CLN2, active compounds read low 1.09
